The record followed here is PubChem BioAssay (EPA / NIEHS).

Records with an inconclusive call do not appear. Calls of active or inactive are those of the source. How the source made its calls: active means hit-call score of the fitted dose curve at least 0.9, where 1 is the maximum; inconclusive means response in the unintended direction; inactive means score below 0.9.

In assay [1] the test system is guinea pig Atrionatriuretic Peptide Receptor A (ANPA), gene 100135578. Kind of assay: NVS_GPCR_gANPA: NovaScreen (NVS) G Protein-Coupled Receptor Assay for guinea pig Atrionatriuretic Peptide Receptor A (ANPA) (AID 2283291). Put shortly:
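Radioligand binding to guinea pig cerebellar membranes was measured after 1 h by filter-based scintillation counting. Chemicals were tested in duplicate at 25 uM, with hits run in concentration-response to a maximum of 50 uM. Binding loss was fitted against DMSO.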

Assay [2] concerns the target rat Corticotropin Releasing Factor Receptor (CRF), Crhr1 (gene 58959) (UniProt P35353). Kind of assay: NVS_GPCR_rCRF: NovaScreen (NVS) G Protein-Coupled Receptor Assay for rat Corticotropin Releasing Factor Receptor (CRF) (AID 2283300). Here is the method:
NVS_GPCR_rCRF is a biochemical, single-readout assay that uses extracted gene-proteins from Rat cortical membranes in a tissue-based cell-free assay. Measurements were taken 2 hours after chemical dosing in a 96-well plate.NVS_GPCR_rCRF is one of one assay component(s) measured or calculated from the NVS_GPCR_rCRF assay. It is designed to make measurements of radioligand binding, a form of binding reporter, as detected with scintillation counting signals by […] radiodetection technology.Data from the assay component NVS_GPCR_rCRF was analyzed into 1 assay endpoint. This assay endpoint, NVS_GPCR_rCRF, was analyzed in the positive analysis fitting direction relative to DMSO as the negative control and baseline of activity. […] Furthermore, this assay endpoint can be referred to as a primary readout, because the performed assay has only produced 1 assay endpoint. […]
Binding assays used specific radioligands (tritiated, iodinated) with non-radioactive competitive displacement ligands in agonist or antagonist protocols (as indicated) and various reference compounds and inhibitors to titrate specific binding to receptors and transporters. Most enzyme assays (CYPs, kinases, phosphatases, proteases, HDACs) used recombinant protein and specific substrates (fluorescence mostly, some colorimetric and radioactive) and inhibitors, followed by a biochemical separation of substrate and product. […]

Sequence of rat Corticotropin Releasing Factor Receptor (CRF), Crhr1 (gene 58959) (P35353 whole entry, looked up): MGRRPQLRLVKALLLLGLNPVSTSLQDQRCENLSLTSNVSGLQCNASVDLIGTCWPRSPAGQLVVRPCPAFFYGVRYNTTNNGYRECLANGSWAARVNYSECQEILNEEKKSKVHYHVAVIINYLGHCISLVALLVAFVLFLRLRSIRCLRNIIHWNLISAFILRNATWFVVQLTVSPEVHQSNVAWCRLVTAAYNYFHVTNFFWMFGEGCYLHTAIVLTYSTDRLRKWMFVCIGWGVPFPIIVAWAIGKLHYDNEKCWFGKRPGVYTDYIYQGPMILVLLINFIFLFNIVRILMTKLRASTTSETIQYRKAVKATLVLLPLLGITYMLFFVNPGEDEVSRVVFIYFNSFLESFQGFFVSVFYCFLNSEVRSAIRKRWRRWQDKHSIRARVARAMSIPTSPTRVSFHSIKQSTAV

Turning to `CCNS(=O)(=O)C(F)(F)C(F)(F)C(F)(F)C(F)(F)C(F)(F)C(F)(F)C(F)(F)C(F)(F)F`, in assay [1], the molecule was called inactive.

For `COc1cc(C=O)cc2c1[C@H](COC(N)=O)[C@]1(OC(C)=O)ON2C[C@H]2[C@@H]1N2C(C)=O`, the molecule was called inactive in assay [1].

Regarding `CCC[CH2][Sn]([Cl])([CH2]CCC)[CH2]CCC`, the AC50 in assay [2] is 3.75 µM (active).

On to `COC(=O)c1ccccc1N`, for which, in assay [2], the molecule was classed as inactive.

Broadly, the AC50 is the concentration at which the activity in the assay is half-maximal.
